rTrxR1 inhibitor: qHTS Assay for Inhibitors of Mammalian Selenoprotein Thioredoxin Reductase 1 (TrxR1): qHTS; AID 588453, 2011; Thioredoxin reductase 1, cytoplasmic (Rattus norvegicus), O89049; recombinant rTrxR1, NADPH fluorescence consumption, selenite substrate; Potency, µM (highest dose often 114 µM), for inactives: at the highest dose activity change, negative = inhibition, hits mostly inhibitors; 390,000 tested, 1% active; note: potency is the fitted concentration of half-maximal effect; nearly all actives have a fitted effect of over 65% in size
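Rat TrxR1 (90 nM in the dispensed reagent) was pre-reduced with 400 uM NADPH for 5 min at room temperature, then incubated with compound for 15 min. After 400 uM selenite was added, NADPH fluorescence (Ex 340/Em 450 nm) was followed for 8 min.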
Coupling enz: qHTS Assay for Inhibitors of Fructose-1,6-bisphosphate Aldolase from Giardia Lamblia: Coupling assay counterscreen; coupling enzyme system counterscreen, AmpLite Red fluorescence; activity change, negative = inhibition, % at 58.2 µM, hits read low; 290,000 tested, 0.67% active; AID 2472, 2010; in the data active = activity change below about -30%
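Fluorescence at 525 nm excitation and 598 nm emission measured inhibition of the coupled detection system without aldolase. Compounds (at 57.5 uM final) were preincubated 10 min at room temperature with coupling enzyme reagent before a 20 min substrate/AmpLite Red step.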
GALK inhibitor: qHTS Assay for Inhibitors of Human Galactokinase (GALK); Potency, µM (titrated, usually from 57.5 µM), for the others: at the highest dose activity change, negative = inhibition, most hits filed as inhibitors; Purified GALK, Kinase-Glo residual ATP luminescence; 270,000 tested, 0.007% active; note: potency is the fitted concentration of half-maximal effect
Target sequence (P51570 whole entry, looked up): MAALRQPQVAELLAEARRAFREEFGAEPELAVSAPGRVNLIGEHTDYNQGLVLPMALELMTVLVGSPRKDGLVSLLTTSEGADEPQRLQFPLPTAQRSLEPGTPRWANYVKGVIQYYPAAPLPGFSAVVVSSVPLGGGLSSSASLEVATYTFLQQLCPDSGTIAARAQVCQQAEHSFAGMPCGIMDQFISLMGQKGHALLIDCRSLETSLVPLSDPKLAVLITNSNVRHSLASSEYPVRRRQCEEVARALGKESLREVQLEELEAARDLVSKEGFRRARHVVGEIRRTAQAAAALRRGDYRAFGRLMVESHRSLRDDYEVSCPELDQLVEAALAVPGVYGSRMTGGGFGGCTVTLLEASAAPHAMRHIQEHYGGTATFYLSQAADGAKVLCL
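GALK at 5 nM final was combined with compound, 35 uM ATP and 100 uM galactose in HEPES pH8.0 with MgCl2 and DTT. The reaction ran one hour at room temperature before luminescent ATP detection.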
RORgamma inh: qHTS for inhibitors of ROR gamma transcriptional activity; Nuclear receptor ROR-gamma (Mus musculus), P51450; Drosophila S2 Gal4-RORgamma UAS-luciferase reporter, 20 h; Potency, µM (titrated, usually from 53.6 µM), without a hit: top-dose activity change, negative = inhibition, usual class: inhibitors; 310,000 tested, 5.4% active; note: potency is the fitted concentration of half-maximal effect; nearly all actives have a fitted effect of over 60% in size
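Stably transfected Drosophila Schneider cells are the test system, with ROR gamma fused to Gal4 and luciferase under UAS control; luminescence is read after 20 hr of 700 uM copper sulfate induction at ambient temperature.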
Gal4-VP16 FLuc: VP16 counterscreen qHTS for inhibitors of ROR gamma transcriptional activity. 310,000 tested, 3.5% active. Drosophila S2 Gal4-VP16 UAS-luciferase, luminescence, 20 h. AID 2546, 2010. Potency, µM (doses to about 53.6 µM), for the others: at the top dose activity, negative = inhibition, actives largely listed as inhibitors;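 note: Gal4-VP16 expression switched on by copper sulfate through the metallothionein promoter; potency is the fitted concentration of half-maximal effect; nearly all actives have a fitted effect of over 50% in size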
TrxR1 substrate: qHTS Assay for Substrates of Mammalian Selenoprotein Thioredoxin Reductase 1 (TrxR1): qHTS; Potency, µM (highest dose often 114 µM), inactives show at the top dose activity change, negative = substrate turnover; Thioredoxin reductase 1, cytoplasmic (Rattus norvegicus), O89049; purified TrxR1 substrate turnover, NADPH consumption readout; 390,000 tested, 0.01% active; note: potency is the fitted concentration of half-maximal effect; nearly all actives have a fitted effect of over 50% in size
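Rat TrxR1, dispensed at 90 nM, was prereduced with 400 uM NADPH (final) for 5 min at ~22 deg C, then incubated with compound 15 min before 400 uM selenite. A first-read NADPH fluorescence drop versus no-compound background flagged substrates.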
* marks the source's active call; other numbers are inactive results; ? = inconclusive; . = no result shown; [ ] = another dose, or the depositor's remark. The list is not random: actives were taken first. Their share in the collection is about 5.9%. Unless noted, calls come from the whole dose curve; as a rule, active = well fitted curve in the direction sought with a large enough effect; inconclusive = small, poorly fitted or top-dose-only effect, or another doubt; inactive = no such curve, though single readings can be large; an effect the other way counts as inactive or inconclusive. % is set by controls: 0 for no effect and ±100 for the full control effect.

SMILES | rTrxR1 inhibitor | Coupling enz | GALK inhibitor | RORgamma inh | Gal4-VP16 FLuc | TrxR1 substrate
Cc1cc(=O)c(C(=O)O)nn1-c1cccc(C(F)(F)F)c1 | 11% | 1 | -1% | -1% | -3% | 4%
CCNc1ncc2nc(C)c(=O)n(C[C@H]3CCCO3)c2n1 | . | -7 | . | -10% | -3% | .
Cc1ccc2oc(-c3ccccc3)nc2c1 | 7%[57.1 µM] | 2 | 0% | ? | ? | -20%[57.1 µM]
Cn1cc(/C=N\NC(=O)c2cccs2)c2ccccc21 | 15%[57.1 µM] | 0 | 9% | 8.9µM* | ? | 17%
N#CC(C#N)=Cc1cn(-c2ncc(C(F)(F)F)cc2Cl)c2ccccc12 | 16µM* | -1 | 0% | 11µM* | ? | -15%[57.1 µM]
CCOC(=O)COc1c(Cl)cc(C2NC(=S)NC(c3ccccc3)=C2C(C)=O)cc1OCC (stereo not drawn) | 2% | 4 | -1% | 3.5µM* | 3.2µM* | -2%
Cc1nn(CCc2n[nH]c(=S)n2-c2ccc(F)cc2)c(C)c1[N+](=O)[O-] | -25% | 1 | 1% | ? | -6% | 0%
Cc1ccc(NC(=S)NNc2ncc(C(F)(F)F)cc2Cl)c(C)c1 | -29% | 2 | 1% | 10µM* | ? | -15%
COc1ccccc1Nc1ncc(-c2cccs2)s1 | ? | 1 | -1% | -16% | 1% | -10%
COc1ccc(CCNc2ncccc2C#N)cc1OC | 5% | 0 | 7% | 31% | 2% | -3%
CC(Oc1ccc(Cl)cc1)C(=O)N/N=C/c1ccsc1 (stereo not drawn) | 2%[57.1 µM] | -16 | 0% | 11µM* | ? | -23%[57.1 µM]
COc1ccccc1N=Cc1nc(-c2ccccc2)oc1OC(C)=O | -35%[57.1 µM] | -7 | 0% | ? | ? | -8%[57.1 µM]
CCOC(=O)C1=C(C)N(CCCCCC(=O)O)C(=O)NC1c1ccc(Cl)cc1 (stereo not drawn) | 23% | 0 | . | 0% | 5% | 4%
N#CC1=C(N)N2C(=C(C#N)C1c1ccccc1)Sc1ccccc12 (stereo not drawn) | . | -6 | -1% | -5% | 10% | .
Cc1[nH]n(-c2ccccc2)c(=O)c1N=Nc1cccc(C(=O)O)c1 | -15% | 7 | 2% | ? | 2.8µM* | -13%
CC1=NN(C(=O)c2ccc(Cn3cc([N+](=O)[O-])cn3)cc2)C(O)(C(F)(F)F)C1 (stereo not drawn) | -14% | 2 | 2% | 10µM* | 13µM* | -15%
Cc1ccc(C(=O)OCC(=O)Nc2sccc2C(N)=O)cc1NC(=O)c1ccco1 | -11% | 1 | -2% | 5% | 2% | 6%[57.1 µM]
Cc1ccc(Cn2c(=O)n(Cc3ccccc3)c(=O)c3oc4ccccc4c32)cc1 | 21% | . | . | . | . | -4%
FC(F)Oc1ccc(NC(=S)N2CCc3ccccc32)cc1 | 23%[57.1 µM] | -6 | 0% | 8.9µM* | -90% | -5%
COc1cccc(N=Nc2ccc3ccccc3c2O)c1 | 25%[2.29 µM] | -5 | 2% | 8.9µM* | ? | -3%
N#CC1=C2C=Cc3ccccc3N2CCCC1=O | 10%[57.1 µM] | 1 | 3% | -22% | 6% | -10%
COc1cc2cc(C(=O)N[C@@H](Cc3ccccc3)C(=O)O)n(C)c2c(OC)c1OC | 20% | -1 | 0% | 5% | 6% | 32%
COc1ccc(C)cc1Nc1n[n+](C)c(-c2c3ccccc3cc3ccccc23)s1 | -20%[57.1 µM] | -4 | . | ? | 9% | -6%[57.1 µM]
Cc1cccc(CC2S/C(=N/N=C/c3ccco3)NC2=O)c1 (stereo not drawn) | 1%[57.1 µM] | 1 | -1% | 0.89µM* | 5.6µM* | 0%[57.1 µM]
O=C(CN1C(=O)COc2ccccc21)N(Cc1ccc2c(c1)OCO2)CC1CCCO1 (stereo not drawn) | 34% | 0 | 7% | -16%[10 µM] | -6% | 7%
SMILES | rTrxR1 inhibitor | Coupling enz | GALK inhibitor | RORgamma inh | Gal4-VP16 FLuc | TrxR1 substrate
COc1ccc(C(=O)Nc2ccc(NC(=O)c3cccs3)cn2)cc1 | -1% | 1 | 1% | 0.22µM* | 9% | 8%
CCOC(=O)N1CCC(N2Cc3cccc(C(=O)NCc4ccccc4OC)c3C2=O)CC1 | -9% | 0 | -3% | ? | 6% | 3%[57.1 µM]
COc1ccc2[nH]c(=O)c3c(c2c1)OC(C)(C)C=C3 | -5%[57.1 µM] | -19 | 1% | -12% | 25µM* | 17%[57.1 µM]
CCC1(C)Cc2nc3[nH]c(=S)n(-c4ccccc4C)c(=O)c3cc2CO1 (stereo not drawn) | -19% | -5 | 8% | 6.3µM* | 10µM* | -8%
Cc1ccc(NC(=O)C2=C(c3ccccc3)S(=O)(=O)CCS2(=O)=O)cc1 | 0.32µM* | -2 | 10% | 0.63µM* | 5µM* | 1%
COc1ccc(C(C)=O)cc1CSc1nnc(-c2ccncc2)n1C | 7% | -1 | -2% | 0% | -5% | -5%
Cc1c(/C=N/Nc2ccc(F)cc2)c(O)n(C)c(=O)c1C#N | ? | -23 | -6% | 17% | 2% | -19%
Cc1ccc(CNC(=O)c2ccc(N3CCC4(CC3)CC(c3ccccc3)=NO4)c(NC(=O)c3cccc(C)c3)c2)cc1 | 8% | . | . | . | . | 15%
COc1cccc2cc(C(C)N(CCCN3CCOCC3)C(=O)Nc3ccccc3)oc12 (stereo not drawn) | 6% | -3 | 0% | 2% | -3% | -2%
Nc1nc2ccccc2n1CCOc1ccc(Br)cc1 | 12% | -2 | 3% | . | . | 4%
COC(=O)[C@@]1(C)[C@H]2C(=O)N(C)C(=O)[C@H]2[C@H]2CN=C(SCc3ccccc3)N21 | 18% | . | . | . | . | 4%
O=C(Nc1nc2ccccc2n1CCN1CCOCC1)c1ccccc1 | 22%[57.1 µM] | -13 | 5% | 2.8µM* | 3.5µM* | 9%[57.1 µM]
CN(CCNC(=O)c1cc2c(=O)n(C)c3ccccc3c2n1C)Cc1ccccc1 | -3%[57.1 µM] | -1 | 3% | 11µM* | ? | 7%[57.1 µM]
Cc1occc1C(=O)Nc1ccc2c(c1)OCCO2 | -5%[57.1 µM] | -10 | 9% | 8.9µM* | ? | 6%[57.1 µM]
Cc1[nH]c2ccccc2c1C(c1ccccn1)c1c(C)[nH]c2ccccc12 | 40µM* | -71* | 1% | 5% | 9% | -2%
C(=C\c1nc(-c2cccnc2)no1)/c1ccccc1 | 14%[57.1 µM] | -19 | 1% | 4.5µM* | ? | -9%
COc1ccc(O)c(/C=N/NC(=O)CCC(=O)Nc2ccc(F)cc2)c1 | 8%[57.1 µM] | -1 | 1% | 11µM* | -16% | 13%[57.1 µM]

Screens (PubChem BioAssay)
